The results in this text go back to PubChem BioAssay AID720504 (National Center for Advancing Translational Sciences (NCATS), 2013).

Values joined by “and” are separate entries in the source; they are usually repeats but may differ in a detail not shown here. Identical values can stand only once. Among all 360,000 compounds or so, about 10,000 (2.8%) were called active. Inconclusive results (about 4%) are left out. The entries come from a sample that favours actives as a whole. Unmarked numbers belong to inactive results. The call rests on the fitted dose curve; in most records, active means well fitted inhibition curve with a large enough effect; inconclusive means small, poorly fitted or top-dose-only effect; inactive means flat fitted curve, though single readings scatter.
On the % scale 0 is the no-effect control and ±100 the full control effect; potency means the concentration at half of the fitted maximal effect.

In this test the target is Serine/threonine-protein kinase PLK1 (Homo sapiens) (UniProt P53350). The test is described as follows: qHTS for Inhibitors of PLK1-PDB (polo-like kinase 1 - polo-box domain): Primary Screen. Further: nearly all actives have a fitted effect of over 65% in size. On max response, negative = inhibition: series mostly up to about 57 µM. To be noted: Plk1 PBD binding of FITC phosphopeptide, fluorescence polarization. A general note: In qHTS, concentration-response curves come from the screen itself.
Chain of Serine/threonine-protein kinase PLK1 (Homo sapiens) (P53350 whole entry, looked up, the tested form may be a part): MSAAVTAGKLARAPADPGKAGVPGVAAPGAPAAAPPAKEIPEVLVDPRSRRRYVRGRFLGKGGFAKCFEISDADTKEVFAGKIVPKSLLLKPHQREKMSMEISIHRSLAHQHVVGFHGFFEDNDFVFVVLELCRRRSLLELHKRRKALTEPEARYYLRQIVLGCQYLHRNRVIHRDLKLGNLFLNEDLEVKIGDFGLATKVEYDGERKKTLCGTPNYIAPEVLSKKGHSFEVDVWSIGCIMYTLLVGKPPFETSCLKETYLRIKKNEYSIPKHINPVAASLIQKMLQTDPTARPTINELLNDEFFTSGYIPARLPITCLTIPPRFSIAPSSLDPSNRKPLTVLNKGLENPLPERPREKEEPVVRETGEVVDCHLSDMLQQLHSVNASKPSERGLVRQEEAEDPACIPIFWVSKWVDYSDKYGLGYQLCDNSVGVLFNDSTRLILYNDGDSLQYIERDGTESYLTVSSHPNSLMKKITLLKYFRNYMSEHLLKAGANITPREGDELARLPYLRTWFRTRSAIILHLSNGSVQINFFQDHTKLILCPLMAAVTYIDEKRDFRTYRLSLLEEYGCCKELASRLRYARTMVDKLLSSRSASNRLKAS
Consider `CC(=O)Nc1cccc(-c2cc(NC(C)=O)c3ncc(-c4ccccc4)n3c2)c1`, for which the max response, negative = inhibition is -16.7%.

For `Cc1cc(C)nc(N(C#N)CC(=O)Nc2ccccc2)n1`, the max response, negative = inhibition was -10.2%.

Turning to `COc1ccc(NC(=O)C2(C)Cc3c(-c4ccc(C(N)=O)cc4)ccnc3O2)cc1` (configuration not stated), the max response, negative = inhibition is -13.3%.

For `CC1CCN(c2oc(-c3ccccc3F)nc2C#N)CC1`, the max response, negative = inhibition is 1.03%.

As to `Cc1ccc(NC(=O)C(=O)NCC2CCN(C(=O)c3cccc([N+](=O)[O-])c3)CC2)cc1`, the Potency was 29.9 µM (active).

On to `CN(Cc1ccc(F)cc1)C(=O)COc1ccc2ccccc2c1`, for which the max response, negative = inhibition is -5.68%.

As for `O=C(NC1CCCC1)C1c2ccccc2OCC(=O)N1Cc1ccccc1` (configuration not stated), the max response, negative = inhibition was -5.56%.

Turning to `COc1ccc(-c2cc3nc(NCCOc4ccccc4)ccn3n2)cc1`, the max response, negative = inhibition is -1.91%.

Take `CCC(Oc1ccccc1)C(=O)NCc1cccnc1` (configuration not stated): the Potency is 18.9 µM (active).

Turning to `O=C(Oc1ccccc1C(=S)N1CCCCC1)c1cc([N+](=O)[O-])cc([N+](=O)[O-])c1`, the Potency is 2.12 µM (active) and 2.67 µM (active).

Consider `NC(=O)c1c(NC(=O)CSc2nnc(-c3ccco3)n2N)sc2c1CCCC2`, for which the Potency is 15 µM (active).

For `CC(C)C[C@@H](COCc1ccc(Cl)cc1)N1CCN(C(=O)c2ccc(Cl)cc2Cl)CCC1=O`, the max response, negative = inhibition was -7.05%.

With `Clc1ccccc1CSc1nnc(-c2ccco2)c(-c2ccco2)n1`, the Potency was 13.4 µM (active).

Turning to `CC(C)(O)C1=C[N+](=O)CC=C1`, the max response, negative = inhibition is -9.3%.

In the case of `CC1=C(C(=O)N(C)C)CC(CC(=O)NCCc2ccccn2)C(=O)N1CCC1=CCCCC1` (configuration not stated), the max response, negative = inhibition was -5.19%.

With `COc1cccc(-c2nc3nc(C)cc(C)n3c2NC2CCCCC2)c1`, the max response, negative = inhibition is -13.3%.

As for `COc1ccccc1N1CC(C(=O)Nc2nnc(SCC(=O)NCC3CCCO3)s2)CC1=O` (configuration not stated), the max response, negative = inhibition was -29%.

Consider `COc1cccc(NC(=O)CN(C)C(=O)c2cc(Cl)nc3ccccc23)c1`, for which the max response, negative = inhibition is -14.4%.

In the case of `CN(C(=O)COC(=O)c1cc(-c2ccco2)nc2ccccc12)C1CCS(=O)(=O)C1` (configuration not stated), the Potency is 18.9 µM (active).

Take `CCOc1ccc(S(=O)(=O)N2CCN(C(=S)NCC3CCCO3)CC2)cc1` (configuration not stated): the max response, negative = inhibition is 1.52%.

Take `CC(C)N=C1CCCC1C(=S)SSC(=S)C1CCCC1=NC(C)C` (configuration not stated): the Potency was 9.47 µM (active).

Turning to `CCCCCNC(=O)C(c1ccc(OC)cc1)n1c(=O)c(-c2ccccc2)nc2ccccc21` (configuration not stated), the max response, negative = inhibition is -10.5%.

For `C[C@H]1NS(=O)(=O)c2cc(Cl)ccc2O[C@@H]1c1ccccc1`, the max response, negative = inhibition is -5.69%.

In the case of `CC(=O)Nc1cc(-c2ccccc2N(C)C)cn2c(-c3ccc(F)c(Cl)c3)cnc12`, the max response, negative = inhibition was -6.53%.

As for `CC1CCN(C(=S)c2cccc(O)c2)CC1`, the Potency is 18.9 µM (active).

As for `Cn1c(=O)[nH]c(=O)c2c1nc(N1CCN(CCO)CC1)n2CCSc1nc2ccccc2s1`, the max response, negative = inhibition was -15.4%.

On to `CNC(=O)Nc1cc(C(C)(C)C)no1`, for which the Potency is 10.6 µM (active).

With `Cc1cc(C(=O)OCC(=O)N2C(C)CCCC2C)c2ccccc2n1` (configuration not stated), the max response, negative = inhibition is -9.12%.

As to `CC(C)c1cccc(C(C)C)c1Nc1cn[nH]c1`, the max response, negative = inhibition was 3.35%.

With `CCc1ccccc1N(CC(=O)NCC1CCCO1)C(=O)CCC(=O)Nc1nccs1` (configuration not stated), the Potency was 21.2 µM (active).

Take `CC(=O)Nc1c(-c2ccc(C)cc2)nc2ccc(Cl)cn12`: the max response, negative = inhibition is -2.35%.

On to `CCCNC(=O)C1(C)CCN(C(=O)c2ccccc2OC(F)(F)F)C1` (configuration not stated), for which the max response, negative = inhibition was 1.6%.

As to `COCCCNC(=O)c1ccc(CNS(=O)(=O)c2ccc(NC(C)=O)cc2)cc1`, the Potency was 26.7 µM (active).

For the compound `CSc1ncnc2c1ncn2CCCNCc1cccs1`, the max response, negative = inhibition is -6.17%.

Take `O=S1(=O)CC(N2CCN(Cc3ccccc3F)CC2)CN1Cc1cn(Cc2ccccc2)nn1` (configuration not stated): the max response, negative = inhibition was 0.233%.

Consider `C[C@H](CO)N1C[C@H](C)[C@@H](CN(C)C(=O)c2cccc(F)c2)Oc2cc(-c3cncnc3)ccc2S1(=O)=O`, for which the max response, negative = inhibition was -2.44%.

With `Cc1sc2ncn(CC(=O)NCCCC(=O)NCc3ccc(F)cc3)c(=O)c2c1C`, the max response, negative = inhibition is -9.91%.

Consider `COc1ccc(CN2C(=O)C(CC(=O)NCCN3CCOCC3)CC(C(=O)N(C(C)C)C(C)C)=C2C)cc1` (configuration not stated), for which the max response, negative = inhibition is 4.68%.

Turning to `CC(=O)c1cccc(-c2cnc3c(NC=O)cc(-c4ccccc4Oc4ccccc4)cn23)c1`, the max response, negative = inhibition is -5.21%.

Turning to `CCc1nc2ccc(C(=O)NCc3ccc(OC)cc3)cn2c1N(CC)Cc1cccc(Br)c1`, the max response, negative = inhibition is -13.2%.

Regarding `CCOC(=O)[C@]12CCCC=C1N(Cc1ccc(Cl)cc1Cl)C(=O)[C@H](CC(=O)N1CCCCC1)C2`, the max response, negative = inhibition was -4.73%.

Turning to `Cc1ccc(CSc2nsc(C)c2C#N)cc1`, the Potency was 15 µM (active).

Take `CCN1/C(=C\c2ccc3ccccc3[n+]2CC)Sc2cc(C)ccc21`: the max response, negative = inhibition is 18.1%.

As for `c1ccc(-n2nc3ccccc3n2)cc1`, the Potency is 29.9 µM (active).

Take `CCCCCCn1c(SCC(=O)c2ccccc2)nc2c1c(=O)[nH]c(=O)n2C`: the max response, negative = inhibition is -19.2%.

Turning to `O=C1NC[C@H](Cc2ccc(O)cc2)N(C[C@H]2CCCN2C[C@H](Cc2ccccc2)N2C[C@H](Cc3ccccc3)N(CCc3ccccc3)C(=O)C2=O)C1=O`, the max response, negative = inhibition is -6.61%.

In the case of `CCOC(=O)c1c(C)[nH]c(C)c1C(=O)COC(=O)/C=C/c1cccc([N+](=O)[O-])c1`, the max response, negative = inhibition is 1.23%.

With `CCN(CC)C(=O)C1=C(C)N(Cc2ccccc2)C(=O)C(CC(=O)NC(c2ccccc2)c2ccccc2)C1` (configuration not stated), the max response, negative = inhibition is -7.71%.

`NC(=O)C1(N2CCCCC2)CCN(C(=S)Nc2ccc(Cl)cc2)CC1`: the max response, negative = inhibition was 1.24%.

`CC(C)Nc1nc(NCCOc2ccccc2Cl)c2sccc2n1`: the max response, negative = inhibition is 4.77%.

On to `CCOC1=C2[C@H]([C@H]3C(=O)N(c4ccccc4)C(=O)[C@H]3C1)[C@@H](c1ccccc1)N(S(=O)(=O)c1ccc(C)cc1)[C@H]2c1ccccc1`, for which the max response, negative = inhibition is 1.42%.

For the compound `C#CC(CCN1CCCCC1)(OC)c1ccccc1` (configuration not stated), the max response, negative = inhibition was -7.33%.

Take `CCOC(=O)Cc1c(C)nc2c(C#N)c(C)nn2c1C`: the Potency is 18.9 µM (active).

Consider `C=CCn1c(=S)[nH]c2scc(-c3ccco3)c2c1=O`, for which the Potency is 26.7 µM (active).

With `C[C@H](NC(=O)[C@@H]1CCCN1C(=O)[C@@H]1CCCN1C(=O)c1ccccc1)c1ccccc1`, the max response, negative = inhibition was -0.0066%.

In the case of `CC(=O)N1Cc2cc(C(=O)NCc3cccc(F)c3)nc(-c3cccc(C4=CCCCC4)c3)c2[C@H]1CCO`, the max response, negative = inhibition is -9.42%.

On to `O=C1NC[C@H](CCCCN2C[C@H](Cc3ccc(O)cc3)N(CCc3ccccc3)C(=O)C2=O)N(CCc2ccccc2)C1=O`, for which the max response, negative = inhibition is -1.17%.

For `CCOC(=O)C1CCCN(C(=O)c2ccc(C)c(F)c2)CC1` (configuration not stated), the max response, negative = inhibition is -7.52%.

`CCCCNC(=O)OC1CC2CC1[C@H]1CCCCN1C2=O` (some centres not stated): the max response, negative = inhibition was -1.73%.

As to `O=C(COc1ccc(Br)cc1)OCC(=O)c1ccc[nH]1`, the max response, negative = inhibition is -8.67%.

As for `C/C(Cn1nnc2ccccc21)=N\OC(=O)c1cc(F)c(F)cc1Cl`, the max response, negative = inhibition was -15%.

For `O=C(/C=C/c1ccccc1Cl)Nc1ccc(S(=O)(=O)Nc2ncccn2)cc1`, the max response, negative = inhibition was -7.83%.

`COc1ccc(C(=O)N2CCCC(C(=O)c3ccccc3OC)C2)cc1OC` (configuration not stated): the max response, negative = inhibition was -20.4%.

As for `O=C(C(=O)N1CCC(c2ccccc2)CC1)c1ccccc1`, the max response, negative = inhibition is 3.91%.

In the case of `CN(C)c1cccc(NC(=O)c2ccc(-c3ccc(F)c(F)c3)c3ccoc23)c1`, the max response, negative = inhibition is -11%.

With `O=c1cnnc(Nc2ccccc2)[nH]1`, the max response, negative = inhibition was -9.72%.

With `Clc1ccccc1Nc1nc(NCc2cccs2)nc2ccsc12`, the max response, negative = inhibition was 0.746%.

Take `C=CCn1c(SCc2cccc(F)c2)nc2cc(C(=O)N3CCC(C(N)=O)CC3)ccc2c1=O`: the max response, negative = inhibition was -5.4%.

Take `COc1ccc(N2CCN(C(=O)c3cccs3)CC2)cc1`: the max response, negative = inhibition is 0.204%.

Consider `CC(Sc1nnc(COc2ccccc2)n1-c1ccccc1)C(=O)O` (configuration not stated), for which the max response, negative = inhibition was -5.44%.

`CCCn1c(=S)[nH]c2ccc(C(F)(F)F)cc21`: the Potency was 10.6 µM (active).

Consider `O=C(NC1CCN(C(=S)Nc2ccc(Cl)cc2)CC1)C1CCCCC1`, for which the max response, negative = inhibition was -11.1%.

In the case of `S=c1[nH]nc(-c2cccs2)n1/N=C/c1cccs1`, the Potency was 37.7 µM (active).

Regarding `Cc1cc2c3ccccc3[nH]c(=O)n2n1`, the max response, negative = inhibition was -0.899%.

As for `Cc1cc(NC(=O)c2ccccc2C)no1`, the max response, negative = inhibition was -3.17%.

Take `CCOc1cc(C(=O)OCC(=O)Nc2cccc(C)c2)ccc1OCC(=O)N1CCOCC1`: the max response, negative = inhibition was -7.2%.

In the case of `CC1(C(=O)NS(=O)(=O)c2ccccc2)CCN1C(=O)Cc1ccc(-c2ccccc2)cc1` (configuration not stated), the max response, negative = inhibition is -4.54%.

Take `Cc1cccc(NC(=O)c2nc(S(=O)(=O)Cc3ccccc3)ncc2Cl)c1`: the Potency is 8.44 µM (active).

`CN(C)/C=C/C(=O)c1ccccc1F`: the max response, negative = inhibition is -6.3%.

On to `CCCCN1C(=O)C(CC(=O)NC(c2ccccc2)c2ccccc2)CC(C(=O)N2CCOCC2)=C1C` (configuration not stated), for which the max response, negative = inhibition is -4.16%.

For the compound `Cc1ccc2cccc([N+](=O)[O-])c2n1`, the max response, negative = inhibition is 2.99%.

With `Cc1ccc(NC(=O)Nc2ccccc2)c(Br)c1`, the max response, negative = inhibition was -8.61%.

Turning to `Cc1[nH]c2ccccc2c1C(=O)CN1CCCC(C)C1` (configuration not stated), the max response, negative = inhibition was -2.14%.

For the compound `CCCS(=O)(=O)NC(=O)C1(C)CCCN(C(=O)c2cccs2)C1` (configuration not stated), the max response, negative = inhibition was -11.7%.

For `CC(=O)N1C[C@@H](CO)[C@@H](N(C)C(=O)c2ccco2)C[C@H]1c1ccccc1`, the max response, negative = inhibition is -12.5%.

On to `COc1ccc(NC(=O)CN(C)C(=O)c2cc(C)oc2C)cc1`, for which the max response, negative = inhibition is 1.78%.

Turning to `Cc1cccc(C(=O)NC2CCN(CC(=O)Nc3cccc(Cl)c3)CC2)c1`, the max response, negative = inhibition is -8.54%.
